# Reference: article PMC7862700, “An all-to-all approach to the identification of sequence-specific readers for epigenetic DNA modifications on cytosine”
# Columns and labels:
# Experiment in all cases: DAPPL (digital affinity profiling via proximity ligation, sequencing); 10 mM Tris-HCl pH 7.5, 50 mM NaCl, 1 mM DTT, 4% glycerol, room temperature, 30 min; GST-TFs on glutathione beads, 16-mer random dsDNA library, 0.1% formaldehyde crosslink after washing; high values mean tight binding
# FLI1 = target: T1, FLI1 (Homo sapiens, UniProt Q01543 1-452); settings: protein: recombinant; tags: N-terminal GST; dsDNA, one strand shown
# T1 sequence: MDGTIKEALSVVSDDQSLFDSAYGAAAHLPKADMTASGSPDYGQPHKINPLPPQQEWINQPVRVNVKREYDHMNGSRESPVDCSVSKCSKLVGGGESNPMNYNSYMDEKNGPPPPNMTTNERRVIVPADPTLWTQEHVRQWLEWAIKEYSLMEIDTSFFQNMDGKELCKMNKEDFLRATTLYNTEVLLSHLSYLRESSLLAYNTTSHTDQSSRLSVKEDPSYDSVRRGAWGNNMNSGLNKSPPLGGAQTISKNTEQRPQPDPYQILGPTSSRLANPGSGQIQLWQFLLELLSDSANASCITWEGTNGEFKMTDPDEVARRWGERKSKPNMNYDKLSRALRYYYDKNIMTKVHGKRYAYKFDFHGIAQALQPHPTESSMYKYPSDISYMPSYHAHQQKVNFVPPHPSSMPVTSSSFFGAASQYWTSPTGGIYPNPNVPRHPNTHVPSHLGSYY
# How it was run: (§1)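 Pools of DNA-barcoded human transcription factors, expressed in yeast as GST fusions on glutathione beads and combined with a tag-only sample, were incubated with 200 nmole of a 16-mer random double-stranded DNA library. Incubation took 30 min at room temperature in Tris/NaCl/DTT/glycerol buffer and was followed by washing, 0.1% formaldehyde crosslinking, proximity ligation (BsaI/T4 ligase, 1 h, 37 °C), PCR amplification and sequencing on an Illumina NextSeq500. Binding signal is the ratio of a hexamer's read frequency for a factor to its frequency for the tag-only sample.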
# ELK1 = target: T2, ELK1 (Homo sapiens, UniProt P19419 1-428); settings: protein: recombinant; tags: N-terminal GST; dsDNA, one strand shown
# T2 sequence: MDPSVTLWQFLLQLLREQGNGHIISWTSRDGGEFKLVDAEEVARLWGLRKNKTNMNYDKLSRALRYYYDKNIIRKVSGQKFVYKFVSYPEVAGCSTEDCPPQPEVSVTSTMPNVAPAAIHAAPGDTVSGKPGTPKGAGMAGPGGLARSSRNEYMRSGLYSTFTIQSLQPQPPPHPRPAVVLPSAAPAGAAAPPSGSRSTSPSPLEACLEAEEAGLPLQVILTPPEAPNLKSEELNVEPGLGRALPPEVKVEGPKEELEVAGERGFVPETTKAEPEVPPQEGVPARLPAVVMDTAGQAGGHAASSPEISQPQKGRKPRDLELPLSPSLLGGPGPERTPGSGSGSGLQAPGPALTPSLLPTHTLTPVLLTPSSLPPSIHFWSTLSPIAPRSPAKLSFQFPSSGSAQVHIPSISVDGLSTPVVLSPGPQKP
# How it was run: as §1
# GABPA = target: T3, GABPA (Homo sapiens, UniProt Q06546 1-454); settings: protein: recombinant; tags: N-terminal GST; dsDNA, one strand shown
# T3 sequence: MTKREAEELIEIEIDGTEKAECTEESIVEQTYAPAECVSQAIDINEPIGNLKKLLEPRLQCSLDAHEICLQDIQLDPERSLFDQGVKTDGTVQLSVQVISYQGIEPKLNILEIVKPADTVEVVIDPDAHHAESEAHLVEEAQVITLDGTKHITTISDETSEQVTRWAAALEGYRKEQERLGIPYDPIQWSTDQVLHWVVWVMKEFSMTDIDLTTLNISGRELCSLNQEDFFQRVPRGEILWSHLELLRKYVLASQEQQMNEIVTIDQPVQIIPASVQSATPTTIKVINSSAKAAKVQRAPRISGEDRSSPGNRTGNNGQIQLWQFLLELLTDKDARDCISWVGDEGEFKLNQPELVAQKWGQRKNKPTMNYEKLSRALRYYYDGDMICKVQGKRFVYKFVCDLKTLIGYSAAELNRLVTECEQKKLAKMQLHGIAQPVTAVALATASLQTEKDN
# How it was run: as §1
# ERG = target: T4, ERG (Homo sapiens, UniProt P11308 1-479); settings: protein: recombinant; tags: N-terminal GST; dsDNA, one strand shown
# T4 sequence: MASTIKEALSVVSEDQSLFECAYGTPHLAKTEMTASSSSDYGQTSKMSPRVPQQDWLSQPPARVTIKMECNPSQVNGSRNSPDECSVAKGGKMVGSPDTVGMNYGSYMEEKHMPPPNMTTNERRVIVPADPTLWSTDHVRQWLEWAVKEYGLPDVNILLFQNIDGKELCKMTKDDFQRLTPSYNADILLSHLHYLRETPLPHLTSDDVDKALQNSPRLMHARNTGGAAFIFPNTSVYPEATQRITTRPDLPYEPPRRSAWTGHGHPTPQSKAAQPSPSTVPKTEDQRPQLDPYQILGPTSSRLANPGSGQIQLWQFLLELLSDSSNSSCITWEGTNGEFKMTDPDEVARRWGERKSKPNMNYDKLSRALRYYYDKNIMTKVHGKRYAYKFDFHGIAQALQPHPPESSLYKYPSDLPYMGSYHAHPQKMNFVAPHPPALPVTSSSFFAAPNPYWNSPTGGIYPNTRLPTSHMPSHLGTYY
# How it was run: as §1
# ELF1 = ELF1 (Homo sapiens, UniProt P32519 1-619); settings: protein: recombinant; tags: N-terminal GST; dsDNA, one strand shown
# Sequence of ELF1 (P32519 whole entry): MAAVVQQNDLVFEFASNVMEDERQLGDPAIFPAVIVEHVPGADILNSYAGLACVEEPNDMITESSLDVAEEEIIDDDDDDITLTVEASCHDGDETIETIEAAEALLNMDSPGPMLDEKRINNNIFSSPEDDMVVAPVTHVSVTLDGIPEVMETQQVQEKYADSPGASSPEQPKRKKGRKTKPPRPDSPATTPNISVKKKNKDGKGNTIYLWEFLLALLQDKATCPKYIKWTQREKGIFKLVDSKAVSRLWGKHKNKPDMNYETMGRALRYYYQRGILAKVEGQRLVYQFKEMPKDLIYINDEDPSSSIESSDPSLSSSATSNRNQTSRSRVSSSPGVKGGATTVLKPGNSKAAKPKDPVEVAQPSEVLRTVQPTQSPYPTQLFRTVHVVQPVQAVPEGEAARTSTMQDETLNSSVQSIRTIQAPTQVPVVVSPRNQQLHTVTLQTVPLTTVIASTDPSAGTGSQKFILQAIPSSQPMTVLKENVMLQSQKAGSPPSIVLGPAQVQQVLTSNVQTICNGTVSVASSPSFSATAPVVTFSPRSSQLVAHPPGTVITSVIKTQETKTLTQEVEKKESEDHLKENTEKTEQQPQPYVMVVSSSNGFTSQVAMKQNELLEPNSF
# How it was run: as §1
# EHF = target: T5, EHF (Homo sapiens, UniProt Q9NZC4 1-300); settings: protein: recombinant; tags: N-terminal GST; dsDNA, one strand shown
# T5 sequence: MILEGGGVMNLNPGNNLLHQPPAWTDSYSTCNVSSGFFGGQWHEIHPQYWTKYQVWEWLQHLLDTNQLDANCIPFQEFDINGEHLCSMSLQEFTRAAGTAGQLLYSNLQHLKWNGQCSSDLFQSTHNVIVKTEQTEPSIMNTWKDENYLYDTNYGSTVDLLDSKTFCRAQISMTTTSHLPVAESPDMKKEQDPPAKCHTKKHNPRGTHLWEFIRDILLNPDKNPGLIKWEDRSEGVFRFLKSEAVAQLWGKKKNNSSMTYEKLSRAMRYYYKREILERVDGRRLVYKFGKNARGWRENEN
# How it was run: as §1
# SPI1 = SPI1 (Homo sapiens, UniProt P17947 1-270); settings: protein: recombinant; tags: N-terminal GST; dsDNA, one strand shown
# How it was run: as §1
# SPIB = SPIB (Homo sapiens, UniProt Q01892 1-262); settings: protein: recombinant; tags: N-terminal GST; dsDNA, one strand shown
# Sequence of SPIB (Q01892 whole entry): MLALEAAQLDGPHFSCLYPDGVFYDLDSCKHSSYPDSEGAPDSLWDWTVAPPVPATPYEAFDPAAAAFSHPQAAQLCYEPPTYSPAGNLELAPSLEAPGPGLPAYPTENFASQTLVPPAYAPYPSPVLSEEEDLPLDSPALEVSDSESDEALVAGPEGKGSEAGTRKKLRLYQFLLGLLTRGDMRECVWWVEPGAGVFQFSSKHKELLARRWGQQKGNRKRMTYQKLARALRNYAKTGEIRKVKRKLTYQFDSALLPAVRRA
# How it was run: as §1
# ELK3 = target: T6, ELK3 (Homo sapiens, UniProt P41970 1-407); settings: protein: recombinant; tags: N-terminal GST; dsDNA, one strand shown
# T6 sequence: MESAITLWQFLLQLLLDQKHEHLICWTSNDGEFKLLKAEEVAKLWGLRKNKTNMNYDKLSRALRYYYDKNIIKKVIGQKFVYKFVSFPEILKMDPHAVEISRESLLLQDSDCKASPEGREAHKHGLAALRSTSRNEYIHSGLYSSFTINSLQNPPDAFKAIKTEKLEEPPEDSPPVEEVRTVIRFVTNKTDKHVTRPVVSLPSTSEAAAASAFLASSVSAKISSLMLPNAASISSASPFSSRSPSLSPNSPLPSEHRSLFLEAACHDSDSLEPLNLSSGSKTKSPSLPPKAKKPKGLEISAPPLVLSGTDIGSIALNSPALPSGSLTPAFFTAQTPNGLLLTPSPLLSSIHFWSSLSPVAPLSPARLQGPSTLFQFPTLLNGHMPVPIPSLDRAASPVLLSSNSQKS
# How it was run: as §1
# FEV = target: T7, FEV (Homo sapiens, UniProt Q99581 1-238); settings: protein: recombinant; tags: N-terminal GST; dsDNA, one strand shown
# T7 sequence: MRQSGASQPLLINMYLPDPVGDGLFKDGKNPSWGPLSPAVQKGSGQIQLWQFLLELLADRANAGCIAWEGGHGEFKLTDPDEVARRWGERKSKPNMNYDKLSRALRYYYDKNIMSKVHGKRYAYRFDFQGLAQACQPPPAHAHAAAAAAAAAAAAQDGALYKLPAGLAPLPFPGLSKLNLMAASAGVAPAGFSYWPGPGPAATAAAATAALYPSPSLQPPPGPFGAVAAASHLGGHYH
# How it was run: as §1
# ETV5 = ETV5 (Homo sapiens, UniProt P41161 1-510); settings: protein: recombinant; tags: N-terminal GST; dsDNA, one strand shown
# Sequence of ETV5 (P41161 whole entry): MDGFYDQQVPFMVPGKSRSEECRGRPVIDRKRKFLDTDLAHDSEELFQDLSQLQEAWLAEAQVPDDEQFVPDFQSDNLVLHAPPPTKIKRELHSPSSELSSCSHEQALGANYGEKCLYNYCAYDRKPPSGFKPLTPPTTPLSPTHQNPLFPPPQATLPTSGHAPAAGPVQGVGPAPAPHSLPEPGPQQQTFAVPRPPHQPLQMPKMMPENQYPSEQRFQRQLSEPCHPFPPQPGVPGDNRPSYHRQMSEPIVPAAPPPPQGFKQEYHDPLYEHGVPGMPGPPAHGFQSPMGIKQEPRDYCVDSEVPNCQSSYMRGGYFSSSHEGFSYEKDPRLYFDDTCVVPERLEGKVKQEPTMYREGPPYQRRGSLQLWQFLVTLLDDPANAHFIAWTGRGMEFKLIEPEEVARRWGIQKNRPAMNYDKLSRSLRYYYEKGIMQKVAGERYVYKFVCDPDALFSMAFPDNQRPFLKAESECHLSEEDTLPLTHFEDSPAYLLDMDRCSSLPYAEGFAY
# How it was run: as §1
# HSF1 = HSF1 (Homo sapiens, UniProt Q00613 1-529); settings: protein: recombinant; tags: N-terminal GST; chain copies: 3; dsDNA, one strand shown
# Sequence of HSF1 (Q00613 whole entry): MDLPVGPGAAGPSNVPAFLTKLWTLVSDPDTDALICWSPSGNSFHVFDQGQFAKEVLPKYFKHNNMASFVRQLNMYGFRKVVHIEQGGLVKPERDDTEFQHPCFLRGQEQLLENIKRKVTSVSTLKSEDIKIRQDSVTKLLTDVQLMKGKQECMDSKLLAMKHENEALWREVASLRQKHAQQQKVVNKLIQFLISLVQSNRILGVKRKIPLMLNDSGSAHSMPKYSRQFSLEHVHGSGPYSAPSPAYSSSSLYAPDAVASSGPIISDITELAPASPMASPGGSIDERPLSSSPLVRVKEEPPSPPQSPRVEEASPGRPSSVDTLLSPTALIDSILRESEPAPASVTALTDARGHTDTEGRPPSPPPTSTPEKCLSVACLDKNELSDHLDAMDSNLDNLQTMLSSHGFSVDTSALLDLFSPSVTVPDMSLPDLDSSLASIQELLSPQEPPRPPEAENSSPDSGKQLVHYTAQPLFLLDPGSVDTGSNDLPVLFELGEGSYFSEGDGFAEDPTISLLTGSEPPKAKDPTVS
# How it was run: as §1
# SPIC = target: T8, SPIC (Homo sapiens, UniProt Q8N5J4 1-248); settings: protein: recombinant; tags: N-terminal GST; dsDNA, one strand shown
# T8 sequence: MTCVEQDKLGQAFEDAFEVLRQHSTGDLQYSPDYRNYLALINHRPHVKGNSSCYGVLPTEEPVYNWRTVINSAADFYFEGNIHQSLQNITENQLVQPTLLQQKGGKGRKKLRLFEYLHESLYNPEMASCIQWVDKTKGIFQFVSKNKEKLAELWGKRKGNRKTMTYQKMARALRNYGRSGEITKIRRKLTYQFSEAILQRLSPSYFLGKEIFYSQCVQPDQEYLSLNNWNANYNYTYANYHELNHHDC
# How it was run: as §1
# ELF4 = ELF4 (Homo sapiens, UniProt Q99607 1-663); settings: protein: recombinant; tags: N-terminal GST; dsDNA, one strand shown
# Sequence of ELF4 (Q99607 whole entry): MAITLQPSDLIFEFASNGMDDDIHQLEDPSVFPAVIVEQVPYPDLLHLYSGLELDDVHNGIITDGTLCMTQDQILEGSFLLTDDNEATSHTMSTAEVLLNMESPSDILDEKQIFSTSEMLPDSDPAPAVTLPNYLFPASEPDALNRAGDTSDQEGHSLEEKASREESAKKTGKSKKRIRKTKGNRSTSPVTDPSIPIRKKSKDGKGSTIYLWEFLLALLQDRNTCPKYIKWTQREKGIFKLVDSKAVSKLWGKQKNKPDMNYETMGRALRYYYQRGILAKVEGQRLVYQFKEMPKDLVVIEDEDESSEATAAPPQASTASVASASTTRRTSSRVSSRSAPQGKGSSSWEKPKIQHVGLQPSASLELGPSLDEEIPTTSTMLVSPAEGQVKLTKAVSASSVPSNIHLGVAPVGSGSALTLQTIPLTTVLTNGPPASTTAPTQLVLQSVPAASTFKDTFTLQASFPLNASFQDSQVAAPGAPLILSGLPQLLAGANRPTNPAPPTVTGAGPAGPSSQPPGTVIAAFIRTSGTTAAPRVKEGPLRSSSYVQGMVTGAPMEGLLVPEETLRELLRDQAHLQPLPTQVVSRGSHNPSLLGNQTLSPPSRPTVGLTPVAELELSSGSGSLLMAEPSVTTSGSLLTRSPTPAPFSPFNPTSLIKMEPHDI
# How it was run: as §1
# ELK4 = target: T9, ELK4 (Homo sapiens, UniProt P28324-2 1-405); settings: protein: recombinant; tags: N-terminal GST; dsDNA, one strand shown
# T9 sequence: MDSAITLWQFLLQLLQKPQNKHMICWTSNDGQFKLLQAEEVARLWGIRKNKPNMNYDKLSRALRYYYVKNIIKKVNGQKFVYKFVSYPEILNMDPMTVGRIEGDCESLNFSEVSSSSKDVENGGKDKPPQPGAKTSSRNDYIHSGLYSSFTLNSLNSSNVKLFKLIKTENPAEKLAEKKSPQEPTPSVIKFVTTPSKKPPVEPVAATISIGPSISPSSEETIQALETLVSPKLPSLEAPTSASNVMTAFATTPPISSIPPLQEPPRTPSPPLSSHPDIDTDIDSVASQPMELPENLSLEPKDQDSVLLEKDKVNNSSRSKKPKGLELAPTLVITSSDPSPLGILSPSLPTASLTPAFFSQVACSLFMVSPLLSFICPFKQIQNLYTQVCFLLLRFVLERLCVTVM
# How it was run: as §1
# ETV2 = target: T10, ETV2 (Homo sapiens, UniProt O00321 1-342); settings: protein: recombinant; tags: N-terminal GST; dsDNA, one strand shown
# T10 sequence: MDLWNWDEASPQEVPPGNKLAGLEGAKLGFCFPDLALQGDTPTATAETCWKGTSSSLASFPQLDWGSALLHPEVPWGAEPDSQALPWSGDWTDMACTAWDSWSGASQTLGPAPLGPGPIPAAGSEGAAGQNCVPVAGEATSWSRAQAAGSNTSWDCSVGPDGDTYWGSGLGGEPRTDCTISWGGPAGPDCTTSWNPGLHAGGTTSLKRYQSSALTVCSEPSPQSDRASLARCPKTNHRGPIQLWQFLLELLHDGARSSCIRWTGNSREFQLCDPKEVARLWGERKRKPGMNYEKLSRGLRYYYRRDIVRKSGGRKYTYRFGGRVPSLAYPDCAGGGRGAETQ
# How it was run: as §1
# ELF3 = target: T11, ELF3 (Homo sapiens, UniProt P78545 1-371); settings: protein: recombinant; tags: N-terminal GST; dsDNA, one strand shown
# T11 sequence: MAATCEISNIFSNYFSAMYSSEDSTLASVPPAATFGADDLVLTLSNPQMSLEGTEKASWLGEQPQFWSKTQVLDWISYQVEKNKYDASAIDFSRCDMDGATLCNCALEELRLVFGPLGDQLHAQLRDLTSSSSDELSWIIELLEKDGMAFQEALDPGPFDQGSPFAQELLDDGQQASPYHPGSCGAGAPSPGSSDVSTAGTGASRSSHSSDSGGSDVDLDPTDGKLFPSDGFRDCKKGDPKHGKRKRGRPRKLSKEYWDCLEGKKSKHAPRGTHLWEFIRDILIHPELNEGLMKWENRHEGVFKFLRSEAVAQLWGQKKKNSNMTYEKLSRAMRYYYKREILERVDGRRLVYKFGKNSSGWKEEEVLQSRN
# How it was run: as §1
# CRX = CRX (Homo sapiens, UniProt O43186 1-299); settings: protein: recombinant; tags: N-terminal GST; dsDNA, one strand shown
# Sequence of CRX (O43186 whole entry): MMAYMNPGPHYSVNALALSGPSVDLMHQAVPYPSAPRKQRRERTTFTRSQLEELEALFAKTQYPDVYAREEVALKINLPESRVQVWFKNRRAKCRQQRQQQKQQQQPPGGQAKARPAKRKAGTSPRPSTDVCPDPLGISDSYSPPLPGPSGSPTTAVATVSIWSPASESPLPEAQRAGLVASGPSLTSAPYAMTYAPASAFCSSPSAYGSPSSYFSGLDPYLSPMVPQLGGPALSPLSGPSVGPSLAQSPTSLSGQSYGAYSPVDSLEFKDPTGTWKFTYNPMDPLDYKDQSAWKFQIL
# How it was run: as §1
# ETV1 = ETV1 (Homo sapiens, UniProt P50549 1-477); settings: protein: recombinant; tags: N-terminal GST; dsDNA, one strand shown
# Sequence of ETV1 (P50549 whole entry): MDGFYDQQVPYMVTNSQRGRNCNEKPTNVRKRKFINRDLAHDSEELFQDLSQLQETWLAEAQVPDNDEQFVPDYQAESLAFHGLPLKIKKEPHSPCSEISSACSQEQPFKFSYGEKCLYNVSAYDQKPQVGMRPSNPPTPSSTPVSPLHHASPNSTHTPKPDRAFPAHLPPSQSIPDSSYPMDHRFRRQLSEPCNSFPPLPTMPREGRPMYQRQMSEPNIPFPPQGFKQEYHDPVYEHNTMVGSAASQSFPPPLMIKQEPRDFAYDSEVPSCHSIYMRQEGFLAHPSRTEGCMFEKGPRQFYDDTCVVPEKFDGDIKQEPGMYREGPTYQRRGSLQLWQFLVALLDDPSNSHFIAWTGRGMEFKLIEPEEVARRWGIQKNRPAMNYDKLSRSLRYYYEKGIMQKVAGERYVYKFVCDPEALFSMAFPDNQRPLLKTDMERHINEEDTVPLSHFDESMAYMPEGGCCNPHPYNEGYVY
# How it was run: as §1
sequence,measurement,setting,value
CCTTAT,binding signal,FLI1,"1.53 fold enrichment (6-mer frequency, TF over GST control)"
same,binding signal,ELK1,"1.34 fold enrichment (6-mer frequency, TF over GST control)"
same,binding signal,GABPA,"1.48 fold enrichment (6-mer frequency, TF over GST control)"
same,binding signal,ERG,"1.45 fold enrichment (6-mer frequency, TF over GST control)"
same,binding signal,ELF1,"1.39 fold enrichment (6-mer frequency, TF over GST control)"
same,binding signal,EHF,"1.57 fold enrichment (6-mer frequency, TF over GST control)"
same,binding signal,SPI1,"1.6 fold enrichment (6-mer frequency, TF over GST control)"
same,binding signal,SPIB,"1.49 fold enrichment (6-mer frequency, TF over GST control)"
same,binding signal,ELK3,"1.28 fold enrichment (6-mer frequency, TF over GST control)"
same,binding signal,FEV,"1.4 fold enrichment (6-mer frequency, TF over GST control)"
same,binding signal,ETV5,"1.41 fold enrichment (6-mer frequency, TF over GST control)"
same,binding signal,HSF1,"1.35 fold enrichment (6-mer frequency, TF over GST control)"
same,binding signal,SPIC,"1.33 fold enrichment (6-mer frequency, TF over GST control)"
same,binding signal,ELF4,"1.47 fold enrichment (6-mer frequency, TF over GST control)"
same,binding signal,ELK4,"1.45 fold enrichment (6-mer frequency, TF over GST control)"
same,binding signal,ETV2,"1.39 fold enrichment (6-mer frequency, TF over GST control)"
same,binding signal,ELF3,"1.37 fold enrichment (6-mer frequency, TF over GST control)"
same,binding signal,CRX,"1.77 fold enrichment (6-mer frequency, TF over GST control)"
same,binding signal,ETV1,"1.62 fold enrichment (6-mer frequency, TF over GST control)"
